Anthrax LF prot = Bacillus anthracis LF protease inhibitors, primary screen, biochemical, multiplex microsphere, MLPCN library. multiplex microsphere protease cleavage assay. inhibition, % at 10 µM. 0.12% of 360,000 active. AID 588501, 2011; further: plate controls were buffer without enzyme for full effect and enzyme alone for no effect
Target sequence (P15917 whole entry, looked up): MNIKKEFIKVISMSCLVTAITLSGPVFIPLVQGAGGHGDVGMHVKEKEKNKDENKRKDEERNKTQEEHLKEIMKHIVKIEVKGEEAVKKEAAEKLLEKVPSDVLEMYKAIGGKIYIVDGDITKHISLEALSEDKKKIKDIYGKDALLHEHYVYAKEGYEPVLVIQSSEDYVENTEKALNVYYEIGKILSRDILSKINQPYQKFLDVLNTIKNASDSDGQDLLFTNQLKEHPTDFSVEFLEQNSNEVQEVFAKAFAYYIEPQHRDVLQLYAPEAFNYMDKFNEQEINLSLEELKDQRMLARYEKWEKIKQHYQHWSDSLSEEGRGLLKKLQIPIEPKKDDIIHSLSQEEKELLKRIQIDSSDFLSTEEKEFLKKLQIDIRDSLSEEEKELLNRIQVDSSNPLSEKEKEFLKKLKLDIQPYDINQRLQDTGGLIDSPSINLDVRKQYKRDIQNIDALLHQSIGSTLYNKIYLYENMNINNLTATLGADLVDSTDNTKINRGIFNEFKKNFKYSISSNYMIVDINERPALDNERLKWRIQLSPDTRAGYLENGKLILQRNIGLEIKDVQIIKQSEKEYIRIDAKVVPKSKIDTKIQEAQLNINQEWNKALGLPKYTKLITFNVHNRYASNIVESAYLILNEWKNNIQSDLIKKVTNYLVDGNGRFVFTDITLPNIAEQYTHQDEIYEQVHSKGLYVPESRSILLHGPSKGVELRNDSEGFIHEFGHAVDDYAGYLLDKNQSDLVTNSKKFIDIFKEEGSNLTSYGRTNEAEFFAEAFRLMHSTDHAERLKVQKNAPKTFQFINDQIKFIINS
BoNT-F LC inh = BoNT/F light chain protease inhibitors, primary screen, biochemical, flow cytometry, MLPCN library | Botulinum neurotoxin type F light chain protease (Clostridium botulinum) | Multiplex microsphere protease cleavage assay | inhibition, % at 10 µM | 0.22% of 360,000 active; in the data active means inhibition above about 35%, passing the limit was not always enough; inconclusive means no clear call, values can overlap the other calls; further: plate controls were buffer without enzyme for full effect and enzyme alone for no effect
Bead autofluor = flagged as autofluorescent in microsphere protease counterscreen; fluorescence intensity (no concentration beside the values); compound autofluorescence counterscreen, microsphere flow cytometry; stronger effect = higher value; 3.1% of 360,000 active; in the data active means fluorescence intensity above about 16000; inconclusive means no clear call, values can overlap the other calls
BH1578 lux ind = inducers of Vibrio cholerae quorum light production without autoinducers, primary screen, BH1578 luxS cqsA deficient, single point; V. cholerae BH1578 lux reporter, luminescence, 6 h; activation, % at 18.7 µM; 0.16% of 350,000 active; in the data active means activation mostly above about 9.7%, no sharp cut-off; inconclusive means no clear call, values can overlap the other calls; inactive means mostly below about 3.7%
BoNT A protease = BoNT/A light chain protease inhibitors, primary screen, biochemical, flow cytometry, MLPCN library | multiplex microsphere protease substrate cleavage | inhibition, % at 10 µM | 0.17% of 360,000 active | AID 588499, 2011; further: plate controls were buffer without enzyme for full effect and enzyme alone for no effect
* = called active by the depositor. Most compounds without a hit are left out; they make up all but 3.5% or so of the library. Unless noted, no stated cut-off is given here; in the data, active means inhibition above about 30%; inconclusive means no clear call, values can overlap the other calls; inactive means below that.

How did NC1=NC2(CCCCC2)N=C(Nc2ccc(Br)cc2)N1 do in these assays?
Anthrax LF prot: 0; BoNT-F LC inh: -2; Bead autofluor: 2110; BH1578 lux ind: -1; BoNT A protease: 0

How did O=C(Nc1ccccc1C(=O)N1CCOCC1)C1CCCO1 (configuration not stated) do in these assays?
Anthrax LF prot: -4; BoNT-F LC inh: 6; Bead autofluor: 19285*; BH1578 lux ind: -2; BoNT A protease: 5

How did COC(=O)c1cc(C(=O)Nc2ccc(C)cn2)cc([N+](=O)[O-])c1 do in these assays?
Anthrax LF prot: 2; BoNT-F LC inh: -2; Bead autofluor: 22666*; BH1578 lux ind: inactive; BoNT A protease: inconclusive

Results for COc1ccc(-c2csc(NC(=O)C3=COCCO3)n2)c(OC)c1 ?
Anthrax LF prot: 4; BoNT-F LC inh: 2; Bead autofluor: 4704; BH1578 lux ind: inactive; BoNT A protease: 5

Results for CC(C)NC(=O)c1ccc2c(=O)n(C3CCCC3)c(=S)[nH]c2c1 ?
Anthrax LF prot: -5; BoNT-F LC inh: 2; Bead autofluor: 9824; BH1578 lux ind: inactive; BoNT A protease: 0

How did Cc1sc(NC(=O)c2ccco2)c(CN2CCN(c3ccccc3)CC2)c1C do in these assays?
Anthrax LF prot: -5; BoNT-F LC inh: -3; Bead autofluor: 20298*; BH1578 lux ind: -3; BoNT A protease: 0

Results for O=C(NCCc1c[nH]c2ccccc12)/C(=C\c1cccs1)NC(=O)c1ccccc1 ?
Anthrax LF prot: 1; BoNT-F LC inh: -6; Bead autofluor: 2605; BH1578 lux ind: inactive; BoNT A protease: 0

How did Cc1ccc2[nH]cc(C(=O)CN3CCN(C)CC3)c2c1 do in these assays?
Anthrax LF prot: -2; BoNT-F LC inh: -2; Bead autofluor: 23399*; BH1578 lux ind: inactive; BoNT A protease: inconclusive

What do the screens show for `CCN(C(=O)CSc1nc2nc(C)cc(C)n2n1)c1cccc(C)c1`?
Anthrax LF prot: -2; BoNT-F LC inh: 2; Bead autofluor: 16126*; BH1578 lux ind: 0; BoNT A protease: 1

What do the screens show for `O=C(CSc1nnc2c(Cl)cc(C(F)(F)F)cn12)Nc1ccc2c(c1)OCO2`?
Anthrax LF prot: -4; BoNT-F LC inh: 2; Bead autofluor: 20358*; BH1578 lux ind: -4; BoNT A protease: inconclusive

Results for CC(=O)c1cccc(CN2CCCC(CCC(=O)NCc3ccccc3F)C2)c1 (configuration not stated) ?
Anthrax LF prot: -5; BoNT-F LC inh: 1; Bead autofluor: 5183; BH1578 lux ind: inactive; BoNT A protease: -1

What do the screens show for `CCOc1ccccc1C(=O)NCC(=O)NNC(=O)c1cccc(S(=O)(=O)Nc2ccc(OC)cc2)c1`?
Anthrax LF prot: -4; BoNT-F LC inh: -9; Bead autofluor: 6493; BH1578 lux ind: 536*; BoNT A protease: -3

How did COc1ccc(-n2c(=O)cc(N3CCOCC3)[nH]c2=O)cc1 do in these assays?
Anthrax LF prot: -1; BoNT-F LC inh: 1; Bead autofluor: 19939*; BH1578 lux ind: inactive; BoNT A protease: -1

What do the screens show for `CCOc1ccc2nc(NC(=O)CSc3nc4c(c(=O)n(C)c(=O)n4C)n3C(C)C)sc2c1`?
Anthrax LF prot: -1; BoNT-F LC inh: 4; Bead autofluor: 5932; BH1578 lux ind: inactive; BoNT A protease: 0

Results for CCOC(=O)C(O)(c1ccc(NC(=O)NC2CCCCC2)cc1)C(F)(F)F (configuration not stated) ?
Anthrax LF prot: -1; BoNT-F LC inh: -1; Bead autofluor: 23646*; BH1578 lux ind: 0; BoNT A protease: 1

How did O=C(COC(=O)C1CCN(S(=O)(=O)c2cccs2)CC1)Nc1ccc(F)cc1F do in these assays?
Anthrax LF prot: -4; BoNT-F LC inh: 2; Bead autofluor: 4212; BH1578 lux ind: -2; BoNT A protease: 1

Results for COc1cc(NS(=O)(=O)c2ccc(NC(=O)c3ccc(C)o3)cc2)nc(OC)n1 ?
Anthrax LF prot: -8; BoNT-F LC inh: 19; Bead autofluor: 16150*; BH1578 lux ind: inactive; BoNT A protease: inconclusive

What do the screens show for `COc1ccc(C2(C(=O)Nc3nncs3)CCCC2)cc1`?
Anthrax LF prot: -2; BoNT-F LC inh: 1; Bead autofluor: 22722*; BH1578 lux ind: 0; BoNT A protease: 1

How did Nc1c(C(=O)NC2CCCC2)c2nc3ccccc3nc2n1N do in these assays?
Anthrax LF prot: -4; BoNT-F LC inh: -4; Bead autofluor: 4248; BH1578 lux ind: inactive; BoNT A protease: -1

How did CC1CC(C)CN(CCCNC(=O)c2ccc3c(c2)NC(=O)CS3)C1 (configuration not stated) do in these assays?
Anthrax LF prot: -1; BoNT-F LC inh: -7; Bead autofluor: 5946; BH1578 lux ind: 1; BoNT A protease: 1

Results for CCOC(=O)c1sc(=S)n(-c2ccc(F)c(F)c2)c1N ?
Anthrax LF prot: 0; BoNT-F LC inh: -4; Bead autofluor: 21634*; BH1578 lux ind: -1; BoNT A protease: -5

How did Cc1ccc(C)c(NC(=O)c2nnn(Cc3ccccc3)c2N)c1 do in these assays?
Anthrax LF prot: -1; BoNT-F LC inh: -8; Bead autofluor: 4939; BH1578 lux ind: 0; BoNT A protease: 0

Results for COc1ccc(/C=N/NC(=O)CSc2nnc(CCCc3ccc(OC)c(C)c3)o2)cc1 ?
Anthrax LF prot: 2; BoNT-F LC inh: -2; Bead autofluor: 3210; BH1578 lux ind: 33*; BoNT A protease: -2

How did O=C(NCc1ccc2c(c1)OCO2)C1CC(=O)N(c2ccc(Cl)cc2)C1 (configuration not stated) do in these assays?
Anthrax LF prot: 10; BoNT-F LC inh: 4; Bead autofluor: 3879; BH1578 lux ind: -9; BoNT A protease: 0

How did Cc1cc(C)c(S(C)(=O)=O)c(NN)n1 do in these assays?
Anthrax LF prot: -4; BoNT-F LC inh: 1; Bead autofluor: 2004; BH1578 lux ind: 0; BoNT A protease: -1

How did CCOc1ccc(N/C=C/C(=O)c2ccc3ccccc3c2)c([N+](=O)[O-])c1 do in these assays?
Anthrax LF prot: -2; BoNT-F LC inh: 0; Bead autofluor: 16459*; BH1578 lux ind: 0; BoNT A protease: 0

What do the screens show for `O=C(NCc1ccc(Cl)cc1)C1CCCN1C(=O)Nc1ccc(F)cc1` (configuration not stated)?
Anthrax LF prot: 6; BoNT-F LC inh: inconclusive; Bead autofluor: 3803; BH1578 lux ind: 0; BoNT A protease: -6

Results for CCCCn1cc(S(=O)(=O)c2ccccc2)c(=O)c2cc(C)ccc21 ?
Anthrax LF prot: 1; BoNT-F LC inh: 1; Bead autofluor: 6132; BH1578 lux ind: 0; BoNT A protease: -1

What do the screens show for `Cc1ccccc1Cc1c(C)nc2c(C(=O)NCc3ccco3)cnn2c1C`?
Anthrax LF prot: -4; BoNT-F LC inh: -5; Bead autofluor: 17104*; BH1578 lux ind: inactive; BoNT A protease: -4

Results for Cc1ccccc1C(=O)OCCN(C)Cc1ccccc1 ?
Anthrax LF prot: 0; BoNT-F LC inh: 0; Bead autofluor: 2251; BH1578 lux ind: inactive; BoNT A protease: -1
